# Only some compounds are listed: those with a hit (about 27% of all), similar ones and a draw of the others.
# sEH act: soluble epoxide hydrolase activators, primary screen, biochemical, human sEH; Bifunctional epoxide hydrolase 2 (Homo sapiens), P34913; purified human sEH enzymatic activity, activator screen; activation, % at 2 µM; 91,000 compounds, 0.04% hits; AID 717, 2007; in the data active = activation above about 37%
# CYP2C19 inhib: blockers of cytochrome P450 2C19 activity – biochemical, luminescence, ADME assay, primary screen | P33261 | inhibition, % at 5 µM | CYP2C19 Supersomes, luciferin-H EGE luminescence, 30 min | 96,000 compounds, 21% hits;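 active = CYP2C19 inhibition above a set limit at 5 µM in the primary screen, cut at about 50% in these data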;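 note: plate controls were negative control wells for no effect and 2.5 mM tranylcypromine positive control for full effect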
# sEH inh: soluble epoxide hydrolase inhibitors, primary screen, biochemical, human sEH; AID 707, 2007; recombinant human sEH enzymatic activity assay; 91,000 compounds, 0.34% hits; Bifunctional epoxide hydrolase 2 (Homo sapiens), P34913; inhibition, % at 2 µM; in the data active = inhibition above about 80%
# CYP2C9 act: human CYP2C9 activators, primary screen, biochemical, luminescence. Cytochrome P450 2C9 (Homo sapiens), P11712. recombinant CYP2C9, luciferin-H conversion; active compounds read high; factor 1 = untreated enzyme, 0 = blocked. activation factor at 5 µM. 96,000 compounds, 1.4% hits. AID 1024, 2008;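 active = activation factor of 2 or more for CYP2C9 at a 5 µM dose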;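 note: 0 = sulfaphenazole-blocked wells and 1 = vehicle-only wells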
# Target sequence (P11712 whole entry, looked up): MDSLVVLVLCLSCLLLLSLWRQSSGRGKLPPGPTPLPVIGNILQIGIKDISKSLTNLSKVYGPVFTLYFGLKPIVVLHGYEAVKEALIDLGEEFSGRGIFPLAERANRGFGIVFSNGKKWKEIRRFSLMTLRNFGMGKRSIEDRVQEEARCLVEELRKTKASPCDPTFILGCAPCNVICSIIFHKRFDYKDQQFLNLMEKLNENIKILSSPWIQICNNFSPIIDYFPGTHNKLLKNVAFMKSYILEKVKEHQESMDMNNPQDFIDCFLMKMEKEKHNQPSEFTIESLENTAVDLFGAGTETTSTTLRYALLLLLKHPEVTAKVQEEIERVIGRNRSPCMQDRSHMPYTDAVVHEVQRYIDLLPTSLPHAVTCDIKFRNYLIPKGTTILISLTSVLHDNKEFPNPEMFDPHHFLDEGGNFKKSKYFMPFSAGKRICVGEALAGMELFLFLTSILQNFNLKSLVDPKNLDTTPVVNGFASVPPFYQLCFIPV
# CYP2C9 inhib: blockers of cytochrome P450 2C9 activity – biochemical, luminescence, ADME assay, primary screen; inhibition, % at 5 µM; CYP2C9 Supersomes, luciferin-H conversion; 96,000 compounds, 20% hits; AID 777, 2007;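 active = blocking of liver enzyme CYP2C9 beyond about 50% at 5 µM, limit read from the data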
# CYP2C19 activ: human CYP2C19 activators, primary screen, biochemical, luminescence; recombinant CYP2C19, luciferin-H EGE luminescence; active compounds read high; 0 = fully inhibited enzyme, 1 = untreated enzyme; activation factor at 5 µM; AID 1025, 2008; Cytochrome P450 2C19 (Homo sapiens), P33261; 96,000 tested, under 10 active;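 active = activation factor of at least 2 at 5 µM in the primary screen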;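 note: 0 = wells with 2.5 mM tranylcypromine and 1 = vehicle-only wells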
# * = called active by the depositor; x = no result shown.
SMILES,sEH act,CYP2C19 inhib,sEH inh,CYP2C9 act,CYP2C9 inhib,CYP2C19 activ
CC(C)c1ccc(CN(C(=O)C2COc3ccccc3O2)C2CCS(=O)(=O)C2)cc1 (stereo unspecified),-7,5,7,0.7,32,1
CC1=C(C(=O)Nc2ccccc2)C(c2ccco2)C(C#N)=C(SCC(=O)Nc2cccc(C)c2C)N1 (stereo unspecified),-6,72*,6,0.3,72*,0.3
COc1ccc(C(=O)CSc2nnc(-c3ccccn3)n2Cc2ccco2)cc1,-2,29,1,0.3,66*,0.7
COc1ccc(NC(C)C(=O)N/N=C/c2ccccc2OCc2ccc(Br)cc2)cc1 (stereo unspecified),0,30,6,0.3,69*,0.7
O=C(COc1ccc2ccccc2c1Br)Nc1ncn[nH]1,x,56*,x,0.9,9,0.4
CCOc1ccc(C(=O)O)cc1OC,-2,-14,1,1.1,-13,1.1
CC1(C)N=C(SCC(=O)Nc2ccc(Cl)cc2)C(c2ccc(Cl)cc2)=N1,13,38,-12,0.6,40,0.6
O=C(NC1CCCCC1)c1ccc(Cn2cc(Br)cn2)o1,-45,62*,45,0.7,34,0.4
COc1ccc(SCc2noc(C(=O)NC(C)C)c2C(=O)O)cc1,4,14,2,0.5,49,0.9
COc1ccc(N2CCN(C(=O)CSc3nnc4n3C(C)(C)Cc3ccccc3-4)CC2)cc1,9,58*,-8,1,5,0.4
c1ccc(NCn2cncn2)nc1,3,-7,-3,1,-3,1.1
Cc1cc(C(=O)CSc2nnc3c(Cl)cc(Cl)cn23)c(C)n1C,0,20,3,1,3,0.8
COc1ccccc1C(=O)OCC(=O)Nc1ccc(OC(F)F)cc1,-20,53*,18,0.7,29,0.5
CC(OC(=O)c1nn(C)c(=O)c2ccccc12)C(=O)NCc1ccc2c(c1)OCO2 (stereo unspecified),0,38,-3,0.2,78*,0.6
Cc1ccc(NC(=O)CSc2nnc(C3CCCCC3)n2N)cc1F,-9,85*,9,0.3,72*,0.2
CCCCn1c(=O)[nH]c2ccccc21,14,29,-12,1,1,0.7
Cc1ccc(C2=NN(S(C)(=O)=O)C(c3cccs3)C2)cc1 (stereo unspecified),x,99*,x,0.6,44,0
CCOC(=O)c1sc(NC(C)=O)c(C(=O)OCC)c1C,7,27,-6,0.8,24,0.7
COc1cccc(N2CCN(CC(=O)NCc3cccs3)CC2)c1,12,49,-8,0.6,40,0.5
N#Cc1c(N2CCN(C(=O)c3ccccc3Cl)CC2)nc(-c2ccccc2)c2c1CCCC2,16,50*,-15,0.4,64*,0.5
Cc1c(NC(=O)c2ccc(F)c(S(=O)(=O)N3CCOCC3)c2)c(=O)n(-c2ccccc2)n1C,-3,-20,6,1.1,-10,1.2
CC(C)CCNC(=O)CN(CCCN1CCOCC1)C(=O)Cn1nnc(-c2ccc(F)cc2)n1,x,39,x,0.5,52*,0.6
O=C(c1ccccc1F)N1CCC(O)(c2cccnc2)CC1,0,30,0,1.1,-10,0.7
CCOc1ccccc1NC(=O)c1ccc2nccnc2c1,x,2,x,2.1*,-114,1
COC(=O)CSc1cnc2ccccc2n1,7,-8,-6,1.1,-9,1.1
SMILES,sEH act,CYP2C19 inhib,sEH inh,CYP2C9 act,CYP2C9 inhib,CYP2C19 activ
COc1ccc(OCc2nn3c(-c4ccccn4)nnc3s2)cc1,5,36,-6,0.6,37,0.6
CC(=O)Nc1ccc(S(=O)(=O)NNC(=O)c2cc3c4ccccc4n(C)c3s2)cc1,-3,-1,4,1,-3,1
Cc1cc(C)c(C(=O)CSc2n[nH]c(=O)n2C2CC2)cc1C,-6,52*,8,0.2,77*,0.5
CCCCCn1c(SCC(=O)OC)nc2c1c(=O)[nH]c(=O)n2C,2,4,2,0.9,10,1
Cn1c(=O)c2c(nc(SC3C(=O)CC(C)(C)CC3=O)n2C)n(C)c1=O,x,-22,x,1.3,-32,1.2
COc1ccc(CCNC(=O)c2c(C)noc2C)cc1,-2,14,6,0.9,12,0.9
O=C(CSc1ncc(C(F)(F)F)cc1Cl)N1CCN(S(=O)(=O)c2ccccc2)CC1,8,81*,-8,1,0,0.2
CC(=O)C1=C(C)NC(SCC(N)=O)=C(C#N)C1C (stereo unspecified),6,-26,-8,1.3,-31,1.3
CCc1nnc(NC(=O)c2ccc(S(=O)(=O)N(CC(C)C)CC(C)C)cc2)o1,-16,x,16,x,x,x
Cc1cc(C(=O)OCC(=O)Nc2cc(C(F)(F)F)ccc2N2CCOCC2)c(C)o1,8,32,-8,0.4,63*,0.7
COC(=O)c1c(C(=O)OC)c(-c2ccc(C)cc2)n2c1CS(=O)C2 (stereo unspecified),7,30,-8,0.7,34,0.7
Cc1cc(C)c2nc3s/c(=C/c4ccc5c(c4)n(C)c(=O)n5C)c(=O)n3c2c1,x,-14,x,1.1,-15,1.1
O=C(c1cccs1)N(Cc1cccc(Cl)c1)C1CCS(=O)(=O)C1 (stereo unspecified),3,17,-5,0.7,28,0.8
CCOc1ccc(-n2c(SCC(=O)NCc3ccco3)nc3c(c2=O)SCC3)cc1,x,26,x,0.4,62*,0.7
C=C(C)c1cccc(C(C)(C)NC(=O)N(Cc2ccccc2)Cc2ccco2)c1,-8,42,11,0.3,72*,0.6
Cc1ccc2c(c1)nc(NCCO)n2C,-23,9,23,0.8,20,0.9
Cc1ccccc1Nc1nc(-c2sc(NC(=O)c3ccc([N+](=O)[O-])cc3)nc2C)cs1,-40,52*,43,0.6,44,0.5
O=S(=O)(Nc1ccc2c(c1)CCC2)c1cccs1,x,99*,x,0.2,83*,0
CCc1nnc(NC(=O)[C@@H](NC(=O)c2cccc(S(=O)(=O)N(CC)CC)c2)C(C)C)s1,0,79*,-1,0.3,72*,0.2
COC(=O)c1sc(S(=O)(=O)N2CCC(C(=O)O)CC2)c(C(=O)OC)c1C,-14,3,15,1,3,1
O=C(CSCSCC(=O)NCC1CCCO1)NCC1CCCO1 (stereo unspecified),-1,-17,1,1.1,-6,1.2
O=C(CSc1nc2ccccc2c(=O)n1NC(=O)Cc1ccccc1)NCc1ccco1,8,16,-8,0.1,88*,0.8
